PubChem BioAssay (NCI)
This is part of a sample that, as a whole, favours compounds with a hit. Of some 83,000 tested, about 20% had one in any assay.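 Note: values are percent growth. 100 is the growth of untreated cells, values between 100 and 0 indicate rising inhibition; between -100 and 0 indicates cell death.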 Values without a mark were called inactive. Calls of active or inactive are those of the source. The calls were made as follows: active = growth percent below 10; inactive = the rest.

system: MDA-MB-468 breast; assay: NCI-60 one-dose screen, 48 h (100 = growth as untreated, 0 = no growth, -100 = all killed); settings: 10 µM unless noted

Row | Compound | growth
1 | CCn1cnc2c(Nc3cccc(Cl)c3)nc(N[C@@H]3CCCC[C@@H]3N)nc21 | -22% (active)
2 | CC(=O)OC[C@]1(C)C=C2C(=O)[C@](C)(O)C3(CC3)C(C)=C2[C@H]1O | -71.7% (active)
3 | COc1ccc2c(ccc3oc([N+](=O)[O-])cc32)c1 | -57.8% (active)
4 | Cc1cc(CCl)c(C)cc1CCl | -59.9% (active)
5 | COC(=O)[C@@H](C)C[C@H](Cc1ccccc1)NC(=O)c1nc([C@@H](C[C@H](C(C)C)N(C)C(=O)[C@@H](NC(=O)[C@H]2CCCN2C)C(C)C)OC(C)=O)sc1C | 1.81% (active)
6 | Cn1cc(-c2csc(-c3cn(CCN4CCOCC4)c4ccc(F)cc34)n2)c2cccnc21 | 13.9%
7 | C[C@]12CC[C@H]3[C@@H](C[C@@H]4SC(Nc5ccccc5)=N[C@@]45CC(O)CC[C@]35C)[C@@H]1CCC2O (stereo not given in full) | -1% (active)
8 | c1cnc2c(c1)ccc1ncccc12 | 109%
9 | Cc1ccc(C[As+](c2ccccc2)(c2ccccc2)c2ccccc2)cc1 | -24.3% (active)
10 | Cc1ccc(C(=O)NCCCOc2ccc(N)cc2Cl)cc1S(=O)(=O)F | 84.6%
11 | CC[n+]1c(-c2ccccc2)c2cc(N)ccc2c2ccc(N)cc21 | -62.8% (active)
12 | CC1=CC(=O)CCC12CCOC2=O (stereo not given) | 105%
13 | NCCc1ccc(OCc2ccccc2)c(OCc2ccccc2)c1 | 48.5%
14 | CC1(C)N=C(N)N=C(N)N1c1ccc(OCCCCNC(=O)c2ccc(S(=O)(=O)F)cc2)c(Cl)c1 | 64.7%
15 | CCCCCCCOC(C(=O)OCCN(CC)CC)(c1ccccc1)c1ccccc1 | 79.7%
